Hit rate of the full screen: of about 46,000 compounds, about 900 (2%) were called active. Not shown: some 1% with an inconclusive outcome. What follows is part of a selection rich in actives, with near analogues and random picks from the rest. A number with no mark means an inactive call. No stated cut-off is given here; in the data, active means ROS induction above about 79% (passing the limit was not always enough); inconclusive means no clear call, values can overlap the other calls.
Assay: ROS inducers in U2OS cancer cells, primary screen, cell-based, H2DCF-DA fluorescence (AID 624156);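 further: 0% = DMSO vehicle median and 100% = reference compound median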
Conditions: at 10 µM, hits give high values

| SMILES | ROS induction (% of piperlongumine) |
| --- | --- |
| COCCOC(=O)N1C(=O)[C@@]2(c3cc(C#CCNC(N)=O)ccc31)[C@H](C(=O)N1CCN(c3ncccn3)CC1)[C@H]1C(=O)O[C@H](c3ccccc3)[C@H](c3ccccc3)N1[C@@H]2c1ccccc1OCCO | 19.5% |
| CN(C(=O)c1noc2c1CSc1ccccc1-2)c1cccc(C(F)(F)F)c1 | -4.5% |
| CCOc1ccc2c(=O)c(Oc3ccccc3Br)coc2c1 | 0.931% |
| Cc1ccc2nc(C)c3c(c2c1)N(c1ccccc1)CC3 | 50.9% |
| C[C@@H]1CN([C@H](C)CO)C(=O)c2cc(NC(=O)Nc3ccccc3)ccc2O[C@H]1CN(C)S(=O)(=O)c1ccc(F)cc1 | 9.94% |
| COc1cccc(CNC(=O)CCn2nc(-c3ccccc3)ccc2=O)c1 | -6.11% |
| Cc1ccc(S(=O)(=O)N(C)C[C@@H]2Oc3ccc(NC(=O)Cc4cn(C)c5ccccc45)cc3C(=O)N([C@@H](C)CO)C[C@@H]2C)cc1 | -5.66% |
| Cc1ccc(NC(=O)c2ccc(CSc3ccccn3)cc2)c(C)c1 | -9.72% |
| COC(=O)c1ccc(NC(=S)N2CCOCC2)cc1 | -2.33% |
| Cc1ccc(Nc2cc(C(=O)NCC3CCCO3)c3ccccc3n2)cc1C (stereo not drawn) | 1.21% |
| COc1ccc(/C=C(/NC(=O)c2ccccc2)C(=O)N2CC3(C)CC2CC(C)(C)C3)cc1 (stereo not drawn) | 1.8% |
| COCCCNC(=O)[C@@]1(Cc2ccccc2)COC(c2ccc(OCCCO)cc2)=N1 | 11.7% |
| O=C(CSc1nc(-c2cccs2)cc(C(F)(F)F)n1)OCCCc1ccccc1 | 1.26% |
| CN(C)c1ccc(/C=C(\C#N)S(=O)(=O)c2ccccc2)cc1C#N | -4.92% |
| C[C@H](CO)N1C[C@H](C)[C@@H](CN(C)Cc2ccc(C(=O)Nc3ccccc3N)cc2)Oc2c(NC(=O)C3CC3)cccc2C1=O | 101% (active) |
| CCOC(=O)N1CCC(NC(=O)NCc2noc3ccccc23)CC1 | -11.6% |
| C[C@H](CO)N1C[C@H](C)[C@H](CN(C)C(=O)Nc2ccc(F)cc2)Oc2ncc(-c3cc4ccccc4o3)cc2C1=O | 130% (active) |
| Cc1cc(Sc2nnc(C)s2)c2ccccc2n1 | 255% (active) |
| C=C1C(=O)O[C@@H]2[C@H]3C(CO)=CC(=O)C3=C(C)C[C@H](OC(=O)Cc3ccc(O)cc3)[C@@H]12 | 205% (active) |
| C[C@H]1CN([C@@H](C)CO)C(=O)c2cc(NC(=O)Cc3cn(C)c4ccccc34)ccc2O[C@H]1CN(C)Cc1ccc(Cl)c(Cl)c1 | 4.82% |
| COc1ccc(S(=O)(=O)N(C)C)cc1 | -6.36% |
| Cc1cccc(NC(=O)c2nnn(-c3cccc(C(F)(F)F)c3)c2N)c1 | -17.1% |
| O=C(Nc1ccccc1)Nc1ccccc1C(=O)N1CCOCC1 | -0.785% |
| O=C(c1cncc(NS(=O)(=O)c2ccc(Cl)cc2)c1)N1CCN(Cc2ccccc2)CC1 | 41.7% |
| O=C(c1cc([N+](=O)[O-])ccc1NCc1cccnc1)N1CCOCC1 | 1.17% |
| CNC[C@@H]1Oc2c(NC(=O)Nc3ccccc3)cccc2C(=O)N([C@@H](C)CO)C[C@@H]1C | -4.47% |
| O=C(CCCn1c(=O)c2cccn2c2ccccc21)N1CCCCC1 | -0.17% |

| SMILES | ROS induction (% of piperlongumine) |
| --- | --- |
| CC1=C(C(=O)OC(C)C)C(c2cn(-c3ccccc3)nc2-c2ccc(OC(C)C)cc2)NC(=O)N1 (stereo not drawn) | -3.28% |
| Cc1ccc(S(=O)(=O)N(C)C[C@@H]2Oc3ccc(NC(=O)Cn4cnnn4)cc3CC(=O)N([C@H](C)CO)C[C@H]2C)cc1 | 101% (active) |
| C=CCn1c2ccccc2c2nnc(SCC(=O)N3c4ccccc4Sc4ccccc43)nc21 | 11.2% |
| Cc1noc(C)c1NC(=O)N(C)C[C@@H]1Oc2ccc(NC(=O)Nc3ccc(C(F)(F)F)cc3)cc2C(=O)N([C@H](C)CO)C[C@@H]1C | -6.13% |
| CCN(CC)c1nc(C#N)nc(OC)n1 | 55.7% |
| C[C@@H]1CCCCO[C@@H](CN(C)S(=O)(=O)c2cccs2)[C@@H](C)CN([C@H](C)CO)C(=O)c2cc(NC(=O)Nc3ccc4c(c3)OCO4)ccc2O1 | 91.3% (active) |
| Cc1cc(C(=O)Nc2cccc3c2O[C@@H](CN(C)Cc2ccc(C(=O)Nc4ccccc4N)cc2)[C@H](C)CN([C@@H](C)CO)C3=O)n(C)n1 | 29% |
| NC(=O)c1c(NC(=O)c2cnn3c(C(F)F)cc(-c4ccccc4)nc23)sc2c1CCCC2 | 12.4% |
| Cc1cccc(Cn2c(SCc3ccc(C(=O)N4CCCCC4)cc3)nc3ccncc32)c1 | -1.54% |
| COC(=O)/C=C1\SC(=NC(=O)c2ccc(F)cc2)NC1=O | 1.03% |
| C[C@@H]1CN([C@H](C)CO)C(=O)Cc2cc(NC(=O)Cc3ccccc3)ccc2O[C@@H]1CN(C)Cc1ccccc1 | 35.5% |
| CCOC(=O)C1CCN(C(=O)CN2C(=O)c3ccccc3C2=O)CC1 | -6.98% |
| COc1cccc(CNS(=O)(=O)c2ccc3[nH]c(=O)ccc3c2)c1 | -8.9% |
| COc1ccc(NS(=O)(=O)c2ccc(OCC(F)(F)F)c(C#N)c2OCC(F)(F)F)cc1 | -8.52% |
| O=C1O[C@@H](c2ccccc2)[C@@H](c2ccccc2)N2[C@@H](c3ccc(OCCO)cc3)[C@]3(C(=O)Nc4ccc(C#CCCO)cc43)[C@@H](C(=O)O)[C@H]12 | 0.895% |
| c1ccc(Nc2ncnc3sc(-c4ccccc4)cc23)cc1 | 130% (active) |
| Cc1ccc(S(=O)(=O)N(C)C[C@H]2Oc3ccc(NC(=O)Cc4cn(C)c5ccccc45)cc3CC(=O)N([C@@H](C)CO)C[C@H]2C)cc1 | 109% (active) |
| COc1ccc(CN(C)C[C@H]2Oc3ccc(NC(=O)Cc4ccccc4)cc3CC(=O)N([C@@H](C)CO)C[C@@H]2C)cc1 | 65.1% |
| COC(=O)C1=C(N)Oc2cc(C)oc(=O)c2C1c1cccnc1 (stereo not drawn) | 69.7% |
| C[C@@H]1CCCCO[C@@H](CN(C)C(=O)NC2CCCCC2)[C@@H](C)CN([C@H](C)CO)C(=O)c2cc(NC(=O)CCC(F)(F)F)ccc2O1 | 37.6% |
| C[C@@H]1CN([C@@H](C)CO)C(=O)c2cccc(NC(=O)C3CC3)c2O[C@@H]1CN(C)Cc1ccccc1 | -2.71% |
| NC(=O)N1CCc2ccccc21 | 6.65% |
| COc1ccc(-c2cc(C(F)(F)F)nc(SCCC(=O)N(C)c3ccccc3)n2)cc1 | 33.5% |
| COc1cc2c(cc1NC(=O)CCC1CCCCC1)oc1ccccc12 | -18.8% |
| COC(=O)c1ccc(NCc2cc(O)ccc2O)cc1 | 10.2% |
| CC1CCC(NC(=O)c2ccccc2C(=O)O)CC1 (stereo not drawn) | -7.64% |
